# Most compounds without a hit are left out; they make up all but 21% or so of the library.
# TDP1 cell CPT – DT40-hTDP1 cell growth loss with CPT; chicken DT40 Tdp1-/-;hTDP1 cells + 20 nM CPT, ATP luminescence, 48 h; Potency, µM (titrated, usually from 46.2 µM), without a hit: at the highest dose activity change, negative = growth inhibition, usual class: inhibitors; hit rate 12% among 420,000; AID 686979; note: potency is the fitted concentration of half-maximal effect; % is set by controls: 0 for no effect and ±100 for the full control effect; nearly all actives have a fitted effect of over 55% in size
#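 Cell growth measured by CellTiter-Glo luminescence after a minimum 48 h, 37 C compound exposure with 20 nM CPT in Tdp1-knockout DT40 cells stably expressing hTDP1, seeded 400/well; qHTS titration format.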
# D3 ag – D3 dopamine receptor (human) agonism; P35462; D3R DiscoveRx beta-arrestin cells, luminescence, 90 min; max activation, %; hit rate 0.58% among 410,000; AID 652048; in the data active = max activation above about 30%; note: 0% is about no effect
# Target sequence (P35462 whole entry, looked up): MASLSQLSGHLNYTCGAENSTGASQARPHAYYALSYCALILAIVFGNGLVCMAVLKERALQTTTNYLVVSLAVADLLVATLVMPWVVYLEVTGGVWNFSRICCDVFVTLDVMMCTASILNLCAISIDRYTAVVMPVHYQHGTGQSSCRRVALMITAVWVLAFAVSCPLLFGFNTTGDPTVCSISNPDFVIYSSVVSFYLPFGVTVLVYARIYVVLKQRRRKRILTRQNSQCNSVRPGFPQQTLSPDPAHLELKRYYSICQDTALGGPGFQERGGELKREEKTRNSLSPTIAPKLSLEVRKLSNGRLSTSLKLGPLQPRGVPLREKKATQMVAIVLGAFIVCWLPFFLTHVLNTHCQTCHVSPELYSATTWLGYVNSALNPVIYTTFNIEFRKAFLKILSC
#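 Agonist mode: compounds and dopamine controls were applied to plated cells for 90 min at 37 degrees C after an overnight attachment at 1500 cells/well. Luminescent read-out followed 30 - 60 minutes at room temperature with DiscoveRx detection reagent.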
# ClpP mod – qHTS Assay for Activators of ClpP | hit rate 1.9% among 340,000 | purified B. subtilis ClpP, FRET peptide cleavage, 20 min | ATP-dependent Clp protease proteolytic subunit (Bacillus subtilis (strain 168)), P80244 | AID 651965, 2013 | Potency, µM (doses to about 57.5 µM), inactives show at the highest dose activity change, negative = active; active = well fitted falling curve with a large enough effect; inconclusive = small, poorly fitted or top-dose-only effect; inactive = no such curve, though single readings can be large or run the other way; note: potency is the fitted concentration of half-maximal effect; the source files actives as falling curves though it sought activators and does not explain the sign; nearly all actives have a fitted effect of over 65% in size
# Target sequence (P80244 whole entry, looked up): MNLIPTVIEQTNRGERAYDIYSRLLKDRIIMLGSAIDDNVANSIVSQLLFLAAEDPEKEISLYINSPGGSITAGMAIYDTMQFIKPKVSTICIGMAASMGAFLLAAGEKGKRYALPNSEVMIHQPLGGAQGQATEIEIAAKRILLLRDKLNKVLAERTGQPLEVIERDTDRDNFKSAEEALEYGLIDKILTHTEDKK
#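 Buffer: 100 mM Tris/HCl pH8, 100 mM KCl, 0.05% low protease BSA, 2.5% glycerol, 0.01% Tween-20. ClpP 10 microg/mL final; 20 min RT; delta FRET normalized to ADEP and DMSO controls.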
# D3 antag – D3 dopamine receptor (human) antagonism; D3R cells, DiscoveRx beta-arrestin luminescence, antagonist mode; stronger effect = lower value; P35462; hit rate 2.5% among 360,000; max response, negative = inhibition, %; in the data active = max response below about -50%; inconclusive = no clear call, values can overlap the other calls; note: % is set by controls: 0 for no effect and ±100 for the full control effect
#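 Cells plated overnight at 1500 cells/well, then exposed to library compounds with dopamine controls for 90 minutes at 37 degrees C. DiscoveRx reagent added for 30–60 minutes at room temperature; luminescence read, quantitative HTS format.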
# TDP1 cell noCPT – qHTS for Inhibitors of human tyrosyl-DNA phosphodiesterase 1 (TDP1): qHTS in cells in absence of CPT; AID 686978, 2013; DT40 Tdp1-/- hTDP1 cells, no CPT, ATP luminescence, 48 h; Potency, µM (highest dose often 46.2 µM), for the others: at the highest dose activity change, negative = growth inhibition, most hits filed as inhibitors; hit rate 15% among 420,000; note: potency is the fitted concentration of half-maximal effect; % is set by controls: 0 for no effect and ±100 for the full control effect; nearly all actives have a fitted effect of over 55% in size
#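 Readout: luminescence from CellTiter-Glo after 30 min in the dark at RT. Cells: DT40 Tdp1-/- with stable hTDP1, 400/well. Exposure: compounds alone, ≥48 hr, 37 °C.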
# IL1B secr inh – inflammasome signaling inhibition, IL-1 beta readout | THP-1 LPS/ATP IL-1B secretion, AlphaLISA, 16 h; stronger effect = lower value | activity change, % at 57.5 µM | hit rate 4.7% among 360,000 | AID 743279; in the data active = activity change below about -50%; inconclusive = mostly about -30% to -49%; note: % is set by controls: 0 for no effect and ±100 for the full control effect
#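 THP-1 cells pretreated 1 hr with compounds (up to 57.5 uM final), then stimulated with LPS (250 ng/mL final) plus ATP (1.25 mM final); secreted IL-1B measured by AlphaLISA after 16 hr, decreased signal indicating inhibition.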
# Active calls of the source: *; ? = inconclusive; . = no result given; [ ] = dose if it differs, or a comment. Unless noted, calls come from the whole dose curve; as a rule, active = well fitted inhibition curve with a large enough effect; inconclusive = small, poorly fitted or top-dose-only effect; inactive = flat fitted curve, though single readings scatter.
SMILES,TDP1 cell CPT,D3 ag,ClpP mod,D3 antag,TDP1 cell noCPT,IL1B secr inh
COCCNC(=O)c1cc(-c2ccccc2OC)on1,10.3µM*,-4.1,-27.2%,-14.0,11.6µM*,34.0
CC(=O)N1N=C(c2ccc(Cl)cc2)OC1(C)C,-0.9%,2.6,.,11.2,-3.2%,5.0
CC(C)(C)c1ccccc1OCCN1CCCC1,-1.1%,-26.5,0.6%,-78.7*,-17.7%,5.8
CN(C)CC(=O)c1ccc(-c2ccccc2)cc1,-2.0%,-13.8,-6.3%,7.1,-4.6%,-7.0
COc1ccc(NC(=O)CC2C(=O)N(c3ccccc3)C(=O)N2CCc2sccc2C)cc1 (stereo not given),?,9.6,-0.6%,.,16.4µM*,.
O=C(NC(=O)N1CCN(c2cccc(Cl)c2)CC1)c1ccccc1,0.2%,-25.0,0.4%,-72.0*,-0.1%,0.0
O=C(Nc1cccnc1)c1ccco1,?,1.9,-0.5%,12.3,23.1µM*,-2.9
COc1ccc(-c2csc(NC(=O)c3ccccc3F)c2C(=O)O)cc1,?,-3.1,-5.6%,-5.8,?,?
O=C(NCc1cccc(Cl)c1)c1ccc(N2CC3CC(C2)c2cccc(=O)n2C3)c(NC(=O)c2cccnc2)c1 (stereo not given),-19.4%,3.8,-0.3%,-5.1,-24.9%,-17.0
CCc1cc(=O)oc2c(CNCc3c(F)cccc3Cl)c(O)ccc12,18.4µM*,6.6,3.5%,4.9,-1.9%,9.6
CCC(C)(C)NC(=O)C(C(C)C)N(CC1CCCO1)C(=O)CNS(=O)(=O)c1ccccc1 (stereo not given),3.5%,4.9,.,4.3,-11.9%,24.9
CCC(CO)Oc1cc(NC(=O)c2ccc(C)cc2)c2ncn(C(C)C)c2c1 (stereo not given),23.1µM*,-20.0,0.2%,2.4,?,?
CC(C)c1ccc(S(=O)(=O)N2CCC(n3c(C(F)(F)F)nc4cccnc43)CC2)cc1,?,-3.0,-0.8%,.,?,.
COc1ccc(OC)c(CCNC(=O)CN2C(=O)COc3ccc(S(=O)(=O)N4CCCCCC4)cc32)c1,.,0.2,0.6%,.,.,.
COc1cccc2c1OC1(C)CC2NC(=O)N1c1cccc(C(=O)Nc2ccc3c(c2)OCCO3)c1 (stereo not given),?,7.4,0.7%,12.4,18.4µM*,10.4
COCC(=O)Nc1ccccc1-c1ccccc1,-9.5%,-1.1,-0.2%,1.5,16.7%,11.7
COCCCNCCCOc1ccc(Cl)cc1C(C)(C)C,11.6µM*,-39.9,-1.3%,?,18.4µM*,-89.2*
Cc1cc(N2CCOCC2)nc2ccccc12,-1.9%,1.9,25.1µM*,11.1,4.5%,1.7
O=C(N/N=C1\CCCc2ccccc21)c1ccccc1Cl,2.06µM*,2.7,.,-7.6,-24.6%,-18.4
CCCC(=O)NC(=S)Nc1c(C)cc(Br)cc1C,?,4.3,5.2%,2.2,16.4µM*,73.0
O=C(Nc1ccccc1C(F)(F)F)c1ccc(CN2CCC(Cc3ccccc3)CC2)cc1,18.4µM*,-16.9,-0.8%,-52.3*,-95.6%,-52.2*
O=C(Cc1ccc(Br)cc1)N1CCN(C(=O)c2ccccc2)CC1,8.5%,5.4,-0.9%,10.6,5.2%,-16.1
Cc1cccc(C)c1NC(=O)C(c1ccccc1OC(F)(F)F)N1CCC(c2ccccc2)CC1 (stereo not given),?,9.7,-4.4%,0.3,16.4µM*,-18.7
Cc1cccc(NS(=O)(=O)c2ccc(-c3cnc(C4CC4)o3)cc2)c1C,0.0073µM*,-4.2,-29.2%,-26.0,0.0103µM*,84.3
O=S(=O)(c1ccccc1)N1CCC2(CCCN(C(c3ccccc3)c3ccccc3)C2)CC1,7.3%,.,.,.,-4.2%,.
SMILES,TDP1 cell CPT,D3 ag,ClpP mod,D3 antag,TDP1 cell noCPT,IL1B secr inh
CC1(C(=O)NS(=O)(=O)c2ccc(F)cc2F)CCN1C(=O)CCc1ccccc1 (stereo not given),-2.9%,7.7,0.0%,1.1,0.2%,9.0
C#CC[N+]1(CC#Cc2cccc(C)c2)CCCCC1,2.59µM*,-1.4,.,4.9,2.31µM*,11.5
C/C(=N\NC(=O)c1nnn(-c2nonc2N)c1-c1ccccc1)c1ccccc1O,2.31µM*,5.0,8.3%,-4.1,1.46µM*,142.0
COC(=O)c1ccc(NC(=O)CCc2c(C)nn(-c3ccc(N4CCCCC4)nn3)c2C)cc1,23.1µM*,-17.3,-3.2%,.,?,.
CCOC(=O)C1=NNC2C(=O)N(Cc3ccccc3)C(=O)C12 (stereo not given),15.8%,-6.2,0.3%,-8.8,-11.4%,9.7
COC(=O)c1[nH]c2cc(OC)ccc2c1NC(=O)CCN1CCN(c2ccccc2)CC1,?,-2.5,-14.3%,-76.2*,?,-14.2
CS(=O)(=O)NCCn1ccc2ccccc21,?,2.7,0.3%,-2.0,?,-6.6
CC12CC(NC(=O)N1c1cccc(C(=O)NCc3ccccn3)c1)c1ccccc1O2 (stereo not given),0.9%,5.0,-1.0%,14.4,-7.3%,-5.2
CC1(C)OC(=O)C=C[C@@]2(C)C1C[C@@H](O)[C@]1(C)C2CC[C@@]2(C)C(c3ccoc3)OC(=O)[C@H]3O[C@]321 (stereo not given in full),-21.9%[9.04 µM],.,.,.,?,.
C=CCc1ccc(OCCCOc2ccc(C(=O)O)cc2)c(OC)c1,4.7%,0.2,.,-9.0,-2.9%,43.8
Cc1ccccc1NS(=O)(=O)c1ccc2[nH]cc(C(=O)N(C)Cc3ccco3)c(=O)c2c1,-8.4%,4.0,?,-0.6,-24.4%,-3.9
Cc1nn(-c2ccccc2)c(C)c1C(=O)OCC(=O)c1c(N)n(CC(C)C)c(=O)n(C)c1=O,20.6µM*,0.7,1.1%,67.8,18.4µM*,?
COc1ccc(S(=O)(=O)N2CCCCC2)cc1NC(=O)c1c(F)cccc1Cl,?,8.0,-2.7%,0.0,16.4µM*,-22.0
CN(C)c1ccc(C=O)c(Cl)c1,3.9%,.,-4.2%,.,0.4%,.
Cc1ccc2cc(NC(=O)c3ccc(C(C)(C)C)cc3)ccc2n1,?,11.9,-1.3%,19.0,?,-100.6*
CCc1noc(C)c1C(=O)Nc1nc2ccc(S(C)(=O)=O)cc2s1,?,0.8,?,6.0,?,19.8
COc1cccc(-c2ncc3ccccn23)c1,-4.3%,0.6,?,20.1,?,-4.0

# Source: PubChem
